Shown are actives, neighbours in structure and some others; about 2.4% of the full set was active somewhere.
D2 ag-1 = Beta-Arrestin HTS for Positive Allosteric Modulators of the Human D2 Dopamine Receptor: Agonists | D(2) dopamine receptor (Homo sapiens), P14416 | DiscoveRx PathHunter D2 beta-arrestin, luminescence, 90 min; 100% = 57 uM dopamine signal | activation, % (no concentration beside the values) | hit rate 0.084% among 360,000; in the data active = activation above about 40%; inconclusive = between about 15% and that limit
Target sequence (P14416 whole entry, looked up): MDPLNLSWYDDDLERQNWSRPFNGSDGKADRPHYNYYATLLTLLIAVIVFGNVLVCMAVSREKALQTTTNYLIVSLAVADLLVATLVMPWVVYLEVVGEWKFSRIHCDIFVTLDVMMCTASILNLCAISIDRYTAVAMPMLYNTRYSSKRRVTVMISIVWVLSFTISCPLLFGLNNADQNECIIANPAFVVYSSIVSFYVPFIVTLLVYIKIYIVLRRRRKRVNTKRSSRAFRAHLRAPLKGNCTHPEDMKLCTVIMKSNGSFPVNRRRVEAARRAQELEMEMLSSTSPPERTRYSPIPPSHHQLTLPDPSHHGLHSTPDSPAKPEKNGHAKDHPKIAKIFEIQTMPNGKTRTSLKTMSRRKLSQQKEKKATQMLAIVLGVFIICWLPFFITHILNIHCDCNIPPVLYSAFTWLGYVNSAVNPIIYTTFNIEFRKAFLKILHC
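DiscoveRx PathHunter D2 beta-arrestin cells (2,100/well) attached overnight, then compound-stimulated 90 min at 37 C in HBSS/10 mM HEPES/0.1% Tween-20 buffer; beta-galactosidase complementation read by luminescence after 1 h at ambient temperature. Dopamine 57 uM final (EC100) as control.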
D2 antagonist = HTS Assay for Allosteric Antagonists of the Human D2 Dopamine Receptor: Primary Screen for Antagonists. HEK293 TREx D2 cells, calcium flux, dopamine EC80. AID 485344, 2010. inhibition, % at 10 µM. D(2) dopamine receptor (Homo sapiens), P14416. hit rate 2% among 340,000; in the data active = inhibition above about 30%; inactive = below that, where a call was filed; note: 0% is about no effect
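Inhibition of EC80 dopamine-driven calcium flux, recorded kinetically, defines activity here; cells are a tetracycline-induced HEK293 T-REx line expressing force-coupled D2.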
D2 ag-2 = HTS Assay for Allosteric Agonists of the Human D2 Dopamine Receptor: Primary Screen for Agonists. AID 485358, 2010. activation, % at 2 µM. HEK293 T-REx D2 cells, calcium flux agonist mode. hit rate 0.53% among 340,000. D(2) dopamine receptor (Homo sapiens), P14416;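 active = activation over 3 SD above normal in the single-dose calcium agonist read, cut at about 30% in these data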; note: 0% is about no effect
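In this primary screen, compounds producing a positive calcium signal within 180 s of addition to tetracycline-induced, force-coupled HEK293 Trex D2 cells are flagged; cells are dye-loaded with a no-wash calcium kit beforehand.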
D2 PAM-1 = HTS Assay for Positive Allosteric Modulators of the Human D2 Dopamine Receptor: Primary Screen for Potentiators; D(2) dopamine receptor (Homo sapiens), P14416; HEK293 T-REx D2, calcium flux, EC20 dopamine potentiation; potentiation, % at 10 µM; hit rate 0.34% among 340,000;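 active = potentiation over 3 SD above the plate norm, cut at about 30% in these data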; note: 0% is about no effect
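Cells plated with tetracycline inducer and held overnight at 30 C; calcium dye loaded 30–90 min at room temperature; baseline taken, compound added and read 180 s; EC20 dopamine then added and read 180 s.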
D2 PAM-2 = Beta-Arrestin HTS for Positive Allosteric Modulators of the Human D2 Dopamine Receptor: Potentiators; D(2) dopamine receptor (Homo sapiens), P14416; DiscoveRx D2 beta-arrestin cells, luminescence, 90 min; 100% = 57 uM dopamine signal; potentiation, % (no concentration beside the values); hit rate 0.23% among 360,000; in the data active = potentiation above about 50%; inconclusive = mostly about 30% to 49%
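PathHunter D2 cells, attached overnight at 37 deg C, received compound in DMSO plus dopamine at EC20 (50 nM final) for 90 min at 37 deg C. Beta-arrestin recruitment was read as luminescence after 1 h with detection reagent at ambient temperature.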
* = called active by the depositor; ? = inconclusive; · = no result given.

SMILES | D2 ag-1 | D2 antagonist | D2 ag-2 | D2 PAM-1 | D2 PAM-2
Cc1cccc(N2CCN(S(=O)(=O)c3cc(Br)cc4c3N(C(=O)C3CC3)CC4)CC2C)c1 (configuration not stated) | · | · | -0.8 | · | ·
CCOc1ccc(N2CC(C(=O)Nc3ccccc3F)CC2=O)cc1 (configuration not stated) | -3.1 | 33.7* | -1.3 | -3.2 | -6.1
CCN(c1cccc(C(F)(F)F)c1)S(=O)(=O)c1ccc2c(c1)CCN2C(C)=O | -1.1 | 31.0* | 0.0 | -8.9 | -26.5
COc1cc(CN2CCC(Cc3ccccc3)CC2)c([N+](=O)[O-])cc1OC | -3.5 | 14.9 | 0.8 | -1.6 | -20.9
C/C(=N\NC(N)=O)c1cc(Cl)cc(Cl)c1O | 5.6 | 53.6* | 0.8 | -26.2 | -6.6
NC(=O)COc1ncn(-c2ccccc2)n1 | 3.0 | -3.7 | -0.3 | 0.0 | 9.9
Cc1sc2ncnc(N3CCN(CCOc4ccc(Cl)cc4)CC3)c2c1C | 1.8 | 35.5* | -1.4 | -11.6 | -4.1
COc1cc(-c2nnc3sc(C4CCCCC4)nn23)cc(OC)c1OC | -1.6 | -0.6 | -0.2 | 68.9* | -34.6
C=CCN1CCN(C(=O)c2cc3c(s2)CCC(CC)C3)CC1 (configuration not stated) | -6.0 | 45.8* | -0.7 | -17.4 | -40.7
O=C(CN1CCC(O)(c2cccc(F)c2)CC1)NCCc1c[nH]c2ccccc12 | -4.5 | 44.8* | -0.6 | -17.9 | -24.2
Cc1ccnn1CC(=O)N/N=C/c1cn[nH]c1-c1ccccc1 | -2.9 | 43.9* | 0.2 | 0.7 | 0.4
O=C(CCN1C(=O)c2ccccc2Sc2ncccc21)Nc1ccc(F)cc1F | · | · | 0.6 | 5.3 | ·
O=C(CCC1N=C2c3ccccc3N=C(SCc3ccccc3Cl)N2C1=O)N1CCN(c2ccccc2)CC1 (configuration not stated) | · | · | -1.4 | -1.1 | ·
COc1ccccc1-c1cc(C(=O)NCc2cccs2)no1 | -1.6 | 75.5* | 1.0 | -23.8 | -31.3
CC1CCCN(S(=O)(=O)c2ccc(S(=O)(=O)N3CCC4(CC3)OCCO4)cc2)C1 (configuration not stated) | -4.3 | 39.7* | 0.5 | 0.3 | -12.9
CCn1c(CCNS(=O)(=O)c2ccccc2Br)nnc1SC | -1.1 | -21.6 | 1.2 | -3.1 | -5.9
Cc1ccc(S(=O)(=O)/N=C(/Nc2ccc(F)cc2F)c2ccccc2)cc1 | -3.7 | 16.4 | -0.1 | -3.8 | -7.1
CC12CCC(C1)C(C)(C)C2OC(=O)c1ccccc1C(=O)O (configuration not stated) | -3.7 | -11.0 | 0.2 | -1.8 | -8.2
Cc1cc(NS(=O)(=O)c2ccccc2)c(C)c(Cl)c1O | 10.0 | 0.3 | 0.3 | -2.7 | 61.3*
Cc1ccc(NC(=O)CN(C)C(=O)CSc2ncc(C(F)(F)F)cc2Cl)cc1 | -3.1 | 93.0* | -1.4 | -25.1 | -23.2
COC(=O)c1ccc(CN2CCC(CO)(Cc3cccc(OC)c3)CC2)cc1 | -0.5 | 37.0* | -0.7 | -11.9 | -14.7
COC(=O)c1[nH]c2cccc(OC)c2c1NC(=O)CCN1CCN(c2ccccc2F)CC1 | · | 73.6* | 44.2* | -27.8 | ·
Cc1cc(NC(=O)CCC(=O)N(C2CC2)C2(C(=O)NC3CCCC3)CCC(C)CC2)no1 (configuration not stated) | -2.9 | 37.2* | 0.2 | -2.1 | -6.1
CCOC(=O)c1c(C)c(-c2ccccc2)n(CC(=O)Nc2cc(C)ccc2OC)c1C | · | · | 0.4 | -26.0 | ·
CCCCn1ccc(O)c(Cc2ccc(F)cc2)c1=O | -3.3 | 0.4 | -0.6 | 0.0 | -38.8
SMILES | D2 ag-1 | D2 antagonist | D2 ag-2 | D2 PAM-1 | D2 PAM-2
COc1ccccc1OCCCCN1CCN(c2ccccc2OC)CC1 | -2.7 | 3.9 | 0.9 | 7.4 | -35.9
Cc1ccc(CN2CCC(C(=O)NCCC(C)C)CC2)o1 | -2.0 | 30.1* | 0.1 | -3.9 | -30.0
Cc1cc(C)n2nc(C(=O)NCCc3ccccc3)nc2n1 | 3.4 | -2.4 | 0.7 | 9.7 | -2.6
COc1cc2ccccc2cc1C(=O)NCC(c1cccs1)N(C)C (configuration not stated) | -2.0 | 55.5* | -0.9 | -12.5 | -16.3
O=C(Nc1ccc(N2CCOCC2)c(Cl)c1)c1ccc2c(c1)OCCO2 | 5.5 | 30.5* | 2.3 | 19.0 | -4.4
CCc1cc2ccc(C)cc2nc1SCC(=O)c1ccc(NC(C)=O)cc1 | 2.4 | 9.2 | 1.1 | -2.3 | 2.6
CC(C)CN1C(=O)C(=O)N(CC(=O)NC(C)CCc2ccccc2)C1=O (configuration not stated) | 4.0 | 52.0* | 1.5 | -2.0 | 19.3
COc1cccc2cc(-c3cn4c(n3)sc3cc(F)ccc34)c(=O)oc12 | · | · | 0.8 | 5.6 | ·
Cn1c(=O)c2c(nc(N3CCCCC3)n2C)n(C)c1=O | 1.1 | -9.7 | -1.3 | 30.1* | 4.4
CCN(CC(O)CON=C1c2ccccc2-c2ccccc21)S(=O)(=O)c1ccc(C)cc1 (configuration not stated) | -1.2 | 34.1* | 1.7 | 2.1 | -20.7
CCN1CCN(C(=O)c2ccc(Sc3ccccc3Cl)c([N+](=O)[O-])c2)CC1 | 0.9 | 1.2 | 1.4 | -22.0 | -26.4
CCSc1nnc(NC(=O)c2csc3c2CCCC3)s1 | -1.7 | 40.2* | -0.2 | -5.1 | -9.6
CC1CCCN(Cc2c(O)ccc3c(=O)c(-c4ccccc4Cl)c(C(F)(F)F)oc23)C1 (configuration not stated) | · | · | -1.3 | -0.5 | ·
O=C(Nc1ccccc1C(=O)O)c1cccc(NC(=O)c2ccccc2Cl)c1 | 5.5 | 17.1 | 1.2 | -0.2 | 64.1*
Cc1cccc(N2C(S)=C(C#N)C(=O)NC2c2ccco2)c1 (configuration not stated) | -0.5 | 21.8 | 0.4 | 6.4 | -3.4
Cc1ccc(CSCCNC(=O)CSCc2ccc([N+](=O)[O-])cc2)cc1 | 0.3 | 31.7* | -3.0 | -8.6 | -14.5
Cc1c(CNC2CCCCC2)c(C(=O)O)c(C)n1Cc1ccccc1F | · | · | · | -5.7 | ·
CCCn1c(NCc2ccccc2C)nc2ccccc21 | · | · | 2.2 | -20.0 | ·
CC(=O)NCCCC(=O)NNC1CC(=O)N(c2cccc(Cl)c2)C1=O (configuration not stated) | -4.0 | 37.1* | 0.4 | -0.5 | -5.2
CCCCC1CCC(C(=O)Nc2ccccc2N2CCOCC2)CC1 (configuration not stated) | -1.1 | 33.1* | 0.9 | 10.9 | 17.3

Compound activity (PubChem)
